IDE exosite inh = exo-site inhibitors of human IDE, primary screen, biochemical, fluorescence anisotropy, probe displacement. z-score at 20 µM. 17,000 tested, 6.3% active. purified IDE, FL-6b probe fluorescence polarization; stronger effect = lower value. Insulin-degrading enzyme (Homo sapiens), P14735. AID 1259349, 2017;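 active means z-score of -3 or lower, meaning strong loss of probe binding signal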;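 further: His-tagged human IDE residues 42-1019 made in E. coli with 30 nM FL-6b probe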
Target sequence (P14735 42-1019 limits assumed): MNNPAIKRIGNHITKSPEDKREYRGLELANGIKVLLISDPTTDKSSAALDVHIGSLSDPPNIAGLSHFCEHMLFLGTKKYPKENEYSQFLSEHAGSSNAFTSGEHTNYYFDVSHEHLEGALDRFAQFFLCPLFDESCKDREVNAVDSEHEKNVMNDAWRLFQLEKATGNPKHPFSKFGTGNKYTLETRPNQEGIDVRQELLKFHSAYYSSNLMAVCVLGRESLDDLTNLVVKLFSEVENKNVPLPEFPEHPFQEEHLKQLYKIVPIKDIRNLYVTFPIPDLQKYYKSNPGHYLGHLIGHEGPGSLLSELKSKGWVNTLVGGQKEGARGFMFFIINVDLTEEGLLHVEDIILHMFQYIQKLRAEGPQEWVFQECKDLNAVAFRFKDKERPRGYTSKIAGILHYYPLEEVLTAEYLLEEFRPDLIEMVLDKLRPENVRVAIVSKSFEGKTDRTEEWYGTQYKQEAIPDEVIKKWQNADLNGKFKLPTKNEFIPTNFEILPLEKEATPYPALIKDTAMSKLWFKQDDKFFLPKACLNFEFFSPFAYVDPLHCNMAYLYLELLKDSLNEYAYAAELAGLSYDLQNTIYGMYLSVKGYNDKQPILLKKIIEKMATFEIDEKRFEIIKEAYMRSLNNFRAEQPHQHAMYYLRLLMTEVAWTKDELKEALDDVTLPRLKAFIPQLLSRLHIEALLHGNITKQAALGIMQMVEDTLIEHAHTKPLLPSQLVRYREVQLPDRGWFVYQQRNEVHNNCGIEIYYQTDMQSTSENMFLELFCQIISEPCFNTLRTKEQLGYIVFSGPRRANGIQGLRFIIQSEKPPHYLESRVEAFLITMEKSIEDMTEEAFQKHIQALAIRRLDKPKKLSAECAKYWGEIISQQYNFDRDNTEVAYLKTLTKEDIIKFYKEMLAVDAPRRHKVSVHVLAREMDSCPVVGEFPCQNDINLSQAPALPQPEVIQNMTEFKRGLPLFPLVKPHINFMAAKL
Each line names hits and unclear results; the compound was inactive in the other large screens. Shown is part of a subset that was picked to be rich in hits.

COc1cccc(C#Cc2ccc([C@H]3[C@H](CO)N4C(=O)CN(C(=O)c5ccccc5)C[C@@H]34)cc2)c1	none
O=C(C1CCC1)N1CCCCN2[C@@H](CO)[C@@H](c3ccc(-c4ccncc4)cc3)[C@@H]2C1	none
O=C(Nc1ccc(Cl)cc1)N1C[C@@H]2[C@H](c3ccccc31)[C@H](CO)N2CC1CCCCC1	none
COc1ccccc1-c1ccc([C@@H]2[C@@H](C#N)N(C(=O)c3cccnc3)[C@@H]2CO)cc1	IDE exosite inh -33.8
O=C(c1ccncc1)N1CC(=O)N2[C@H](CO)[C@H](c3ccc(C#CCC4CCCC4)cc3)[C@@H]2C1	none
Cc1ccccc1-c1ccc([C@@H]2[C@H](CO)N3C(=O)CN(C(=O)NC4CCCC4)C[C@@H]23)cc1	IDE exosite inh -8.13
CCCNC(=O)N1CC(=O)N2[C@@H](CO)[C@H](c3ccc(C#Cc4ccccc4)cc3)[C@@H]2C1	IDE exosite inh -11
Cc1ccc(-c2ccc([C@@H]3[C@@H](CO)N4C(=O)CN(C(=O)Cc5ccccn5)C[C@H]34)cc2)cc1	none
Cc1cccc(-c2ccc([C@H]3[C@H]4CN(C(=O)c5ccccc5)CC(=O)N4[C@H]3CO)cc2)c1	none
O=C(c1cnccn1)N1CC(=O)N2[C@H](C1)[C@H](c1ccc(-c3cccc(F)c3)cc1)[C@@H]2CO	none
COc1ccc(NC(=O)N(C)C[C@H]2OCCCC[C@H](C)Oc3ccc(NC(=O)c4ccncc4)cc3C(=O)N([C@@H](C)CO)C[C@@H]2C)cc1	none
CCC(=O)N1CC(=O)N2[C@H](CO)[C@@H](c3ccc(C#Cc4cccc(OC)c4)cc3)[C@H]2C1	IDE exosite inh -4.25
CCN1CC(=O)N2[C@H](CO)[C@@H](c3ccc(Br)cc3)[C@@H]2C1	none
O=C(c1ccccc1F)N1CC(=O)N2[C@@H](CO)[C@@H](c3ccc(-c4cccnc4)cc3)[C@@H]2C1	none
C[C@@H]1CN([C@H](C)CO)C(=O)c2cc(C#Cc3ccccc3)cnc2O[C@H]1CN(C)C(=O)c1ccccc1	none
N#C[C@H]1[C@H](c2ccccc2C2=CCCCC2)[C@H](CO)N1C(=O)c1cccc(F)c1	none
COC(=O)C[C@H]1CC[C@H]2[C@@H](COc3ccc(NC(=O)Nc4cccc(C#N)c4)cc3C(=O)N2C)O1	none
O=C1CN(Cc2ccccc2)C[C@@H]2[C@@H](c3ccc(-c4ccccc4F)cc3)[C@@H](CO)N12	IDE exosite inh -4.7
CS(=O)(=O)N1[C@H](C#N)[C@@H](c2ccccc2-c2ccccc2F)[C@H]1CO	none
CC(=O)N1CC(=O)N2[C@H](CO)[C@@H](c3ccc(-c4ccc(C#N)cc4)cc3)[C@@H]2C1	none
CCN1CC(=O)N2[C@H](CO)[C@H](c3ccc(-c4ccccc4F)cc3)[C@@H]2C1	none
O=C(C[C@H]1CC[C@H]2NC[C@H](O)COC[C@@H]2O1)NC1Cc2ccccc2C1	none
C/C=C/c1ccc([C@@H]2[C@@H](CO)N3C(=O)CN(Cc4ccc(C)cc4)C[C@@H]23)cc1	none
COc1ccc(C#Cc2ccc([C@@H]3[C@@H](CO)N4C(=O)CN(C(=O)NC(C)C)C[C@H]34)cc2)cc1	none
COc1ccc(-c2ccc(C3[C@@H]4CN(C(=O)c5ccc(F)cc5)C[C@H]3N4)cc2)cc1 (some centres undefined)	none
N#C[C@H]1[C@H](c2ccccc2C2=CCCC2)[C@@H](CO)N1C(=O)CN1CCOCC1	none
CC(=O)NC[C@H]1[C@@H](c2ccc(-c3cccnc3)cc2)[C@H](CO)N1C(=O)C1CCC1	none
CO[C@H]1CN(C)C(=O)c2ccc(NC(C)=O)cc2OC[C@@H](C)N(Cc2cccc(F)c2)C[C@H]1C	none
CO[C@H]1CN(C)C(=O)c2cc(NC(=O)C3CCOCC3)ccc2OC[C@H](C)NC[C@H]1C	none
O=C(Cc1ccccc1)N1CC(=O)N2[C@@H](CO)[C@@H](c3ccc(C#CCc4ccccc4)cc3)[C@@H]2C1	IDE exosite inh -4
O=C(Nc1ccccc1F)N1CCCCN2[C@@H](CO)[C@H](c3ccc(-c4cccnc4)cc3)[C@@H]2C1	none
COc1cccc(C#Cc2ccc([C@@H]3[C@@H](CO)N4C(=O)CN(C(=O)C5CC5)C[C@H]34)cc2)c1	none
COc1cccc(S(=O)(=O)N2CCCCN3[C@H](CO)[C@H](c4ccc(C5=CCCCC5)cc4)[C@H]3C2)c1	none
Cc1ccc(-c2ccc([C@@H]3[C@H](CO)N4CCCCN(Cc5cncnc5)C[C@@H]34)cc2)cc1	none
O=C(CN1CCOCC1)N1CCCCN2[C@H](C1)[C@@H](c1ccc(C#Cc3ccccc3)cc1)[C@@H]2CO	IDE exosite inh -6.6
CC(=O)N1CCCCN2[C@H](CO)[C@@H](c3ccc(-c4cccc(C)c4)cc3)[C@H]2C1	IDE exosite inh -5.7
CN(C)C(=O)c1cccc(-c2ccc(C3[C@H]4CNC[C@@H]3N4CC3CCCCC3)cc2)c1 (some centres undefined)	none
COCC#Cc1ccc([C@@H]2[C@H](CO)N3C(=O)CN(C(=O)CN4CCOCC4)C[C@@H]23)cc1	none
O=C(C1CC1)N1CC(=O)N2[C@@H](CO)[C@@H](c3ccc(-c4ccccc4F)cc3)[C@@H]2C1	IDE exosite inh -8.4
COc1ccccc1CN1C[C@@H]2N[C@H](C1)C2c1ccc(-c2ccccc2OC)cc1 (some centres undefined)	IDE exosite inh -10
O=C(C[C@H]1CC[C@H]2NC[C@@H](O)COC[C@@H]2O1)NCCN1CCCCC1	none
CCC(=O)N1CC(=O)N2[C@@H](CO)[C@@H](c3ccc(C#Cc4cccc(OC)c4)cc3)[C@@H]2C1	IDE exosite inh -11
O=C(NCC[C@@H]1CC[C@H](NC(=O)c2ccncc2)[C@@H](CO)O1)Nc1ccc(Cl)cc1	none
CCCC#Cc1ccc([C@@H]2[C@@H](CO)N3C(=O)CN(C(=O)NCCC)C[C@H]23)cc1	none
CCCNC(=O)N1[C@@H]2CNC[C@H]1C2c1ccc(-c2cccnc2)cc1 (some centres undefined)	none
COc1ccccc1-c1ccc2c(c1)[C@@H]1[C@@H](CCN1S(=O)(=O)c1ccc(C)cc1)[C@H](CO)N2	none
COCC#Cc1ccc([C@H]2[C@H](CO)N3C(=O)CN(C(=O)C4CCOCC4)C[C@@H]23)cc1	none
CC(=O)N1[C@H](CN(C)C(=O)C2CCC2)[C@@H](c2ccccc2)[C@@H]1CO	none
O=S(=O)(Cc1ccccc1)N1CCCCN2[C@H](CO)[C@H](c3ccc(C#Cc4ccccc4)cc3)[C@@H]2C1	none
CCCC#Cc1ccc([C@H]2[C@@H](CO)N3C(=O)CN(C(=O)NC4CCCC4)C[C@@H]23)cc1	none
O=C(NC[C@@H]1[C@@H](c2ccccc2)[C@@H](CO)N1Cc1cccnc1)C1CCCCC1	none
CCCNC(=O)N1CC(=O)N2[C@@H](CO)[C@@H](c3ccc(C#Cc4ccccc4)cc3)[C@@H]2C1	none
OC[C@H]1[C@H](c2ccc(-c3cccnc3)cc2)[C@@H]2CN(CC3CC3)CCCCN12	none
O=C(NC[C@@H]1[C@@H](c2ccccc2)[C@@H](CO)N1Cc1ccccc1)c1ccccn1	none
CC(=O)N1CCCCN2[C@H](C1)[C@H](c1ccc(-c3ccccc3)cc1)[C@@H]2CO	none
O=C(C1CCC1)N1CC(=O)N2[C@H](C1)[C@H](c1ccc(-c3ccccc3F)cc1)[C@@H]2CO	none
C/C=C/c1ccc([C@@H]2[C@@H](CO)N3C(=O)CN(C(=O)c4cccc(F)c4)C[C@@H]23)cc1	none
CN1c2ccc(C#Cc3ccccc3F)cc2[C@H]2[C@H](CCN2C(=O)c2cnccn2)[C@H]1CO	none
Cn1cnc(S(=O)(=O)N2CCCCN3[C@@H](CO)[C@@H](c4ccc(-c5ccccc5)cc4)[C@@H]3C2)c1	IDE exosite inh -5.6
O=C(NC1CCCCC1)N1CC(=O)N2[C@H](C1)[C@H](c1ccc(-c3ccccc3)cc1)[C@@H]2CO	none
